The values below come from PubChem BioAssay.

Active and inactive are the calls of the source.

One experiment deals with Albumin (Bos taurus) (UniProt P02769). Kind of experiment: bovine serum albumin binders on microarray, profiling panel, artefact control for SMM control protein annotation, biochemical, small-molecule microarray, Alexa647 label, 635/667 nm fluorescence (AID 1118).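 Further: score merges 667 nm emission intensity and signal-to-noise per printed compound spot.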 Conditions: BSA-A647 binding, fluorescence 635 nm, higher = more signal.
A short description of experiment [1]: small-molecule microarray binders of probe aXIP, primary screen, biochemical, NeuroSMM set, 635/667 nm fluorescence (AID 1119).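 Further: probe is the protein aXip251-270 applied at 1 µg/mL to compound-printed slides; binding of probe to printed compounds measured as 667 nm fluorescence plus signal to noise.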 Conditions: higher = more signal, called active from +8 up or from −8 down.
Experiment [2] can be described thus: small-molecule binders of probe aNOTCH3, primary screen, biochemical, small-molecule microarray, 635/667 nm fluorescence (AID 1120).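 Further: probe is a biotin-tagged antibody raised against NOTCH3 rather than NOTCH3 protein; score merges spot fluorescence near 667 nm with spot signal to noise.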 As to conditions: higher = more signal.
The nature of experiment [3]: small-molecule binders of probe aNOTCH2, primary screen, biochemical, small-molecule microarray, 635/667 nm fluorescence (AID 1121).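 Further: score merges feature fluorescence read at 667 nm with its signal to noise.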 Conditions: higher = more signal.
Experiment [4] has as its target Carbonic anhydrase 2 (Homo sapiens) (UniProt P00918). Kind of experiment: CAII small-molecule binders, profiling panel, biochemical, small-molecule microarray, Alexa647-labelled CAII (AID 1122). As to conditions: CAII-A647 binding fluorescence, higher = more signal.
A short description of experiment [5]: COS7 lysate on small-molecule microarray, probe aHis, 635 nm (AID 1123).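 Further: z-score combines 667nm fluorescence intensity with signal-to-noise per printed compound spot.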 Conditions: COS7 cell lysate, fluorescence, higher = more signal.
Experiment [6] in a line: compound binding in COS7 lysate, probe aLAP1, primary screen, cell lysate, small-molecule microarray (AID 1124).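 Further: lysate comes from COS7 cells expressing LAP1 and is applied at 0.3 µg/mL; score merges spot fluorescence near 667 nm with signal-to-noise over triplicate slides.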 As to conditions: probe aLAP1, fluorescence, higher = more signal.
The test system of another experiment is Sam68 (KHDRBS1). Description: Sam68 small-molecule binders, primary screen, biochemical, small-molecule microarray, 635 nm fluorescence (AID 1125).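 Further: score merges 667 nm channel intensity with signal to noise over triplicate slides.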 Conditions: small-molecule microarray binding, higher = more signal.
The test system of experiment [7] is Chordin-like protein 2 (CHRDL2). Kind of experiment: CHRDL2 small-molecule binders, primary screen, biochemical, small-molecule microarray, 635 nm fluorescence (AID 1126).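 Further: printed compound slides probed with Chrdl2 protein at 4 µg/mL for 1 h at 4 C; score merges 667 nm emission intensity with signal to noise over three replicate slides.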 Conditions: small-molecule microarray binding, fluorescence 635 nm; higher = more signal.
For experiment [8], the target named is Concanavalin-A (Canavalia ensiformis) (UniProt P02866). Description: ConA small-molecule binders, primary screen, artefact control for SMM control protein annotation, biochemical, small-molecule microarray, Alexa647 label, 635 nm (AID 1127).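 Further: z combines 667 nm emission intensity with signal-to-noise across three replicate slides.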 Conditions: ConA-A647 binding fluorescence, higher = more signal.
The nature of experiment [9]: anti-His antibody binders, primary screen, artefact control for SMM control protein annotation, biochemical, small-molecule microarray, 635 nm fluorescence (AID 1128).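 Further: score merges feature fluorescence with signal-to-noise for each printed compound spot.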 Conditions: anti-His Alexa647 antibody binding, higher = more signal.
Experiment [10] concerns Human papillomavirus type 1a E7 protein (residues 1-88). Description: HPV1a E7 small-molecule binders, primary screen, biochemical, small-molecule microarray, residues 1-88, 635 nm (AID 1129). As to conditions: small-molecule microarray binding, fluorescence 635 nm; higher = more signal.
Experiment [11] concerns the target Focal adhesion kinase 1 (Homo sapiens) (UniProt Q05397). Description: small-molecule microarray binders of FAK, primary screen, biochemical, 635/667 nm fluorescence, BSA, DTT (AID 1130).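 Further: composite of spot emission at 667 nm and signal to noise over triplicate slides.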 Conditions: PTK2 binding, 635 nm fluorescence, higher = more signal.
For experiment [12], the system named is Fibrinogen (Alexa647-labelled). Description: fibrinogen binders on compound microarrays, profiling panel, artefact control for SMM control-protein annotation, biochemical, small-molecule microarray, 635/667 nm fluorescence (AID 1131).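 Further: z-score merges 667 nm fluorescence with per-spot signal-to-noise over triplicate slides.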 Conditions: fibrinogen-A647 binding fluorescence, higher = more signal.
The target in experiment [13] is Follistatin (Homo sapiens) (UniProt P19883). Description: follistatin binders on small-molecule microarrays, primary screen, biochemical, small-molecule microarray, 635/667 nm fluorescence (AID 1132). As to conditions: FST binding, 635 nm fluorescence, higher = more signal.
The target of experiment [14] is Fibroblast growth factor 2 (Homo sapiens) (UniProt P09038). Kind of experiment: FGF2 binders on small-molecule microarrays, primary screen, biochemical, small-molecule microarray, 635/667 nm fluorescence (AID 1133). Conditions: small-molecule microarray binding, FGF2, fluorescence 635/667; higher = more signal.
Experiment [15] can be described thus: mitochondrial membrane potential change in A549 cells, profiling panel, cell-based, JC-1 fluorescence, basal, 24 h, 100 nL (AID 1138).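 Further: A549 lung adenocarcinoma cells under basal conditions with no added stimulus; test concentration not given here.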 As to conditions: higher = more signal.
For another experiment, the system named is Lefty1. Description: Lefty1 binders on small-molecule microarrays, primary screen, biochemical, small-molecule microarray, 635/667 nm fluorescence (AID 1139). Conditions: small-molecule microarray binding, fluorescence 635/667; higher = more signal.
Experiment [16] relates to wheat germ agglutinin (Triticum aestivum), Alexa647-labelled. Description: wheat germ agglutinin binders on compound microarrays, profiling panel, artefact control for SMM control-protein annotation, biochemical, small-molecule microarray, 635/667 nm fluorescence (AID 1140).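 Further: score merges 667 nm feature emission with signal to noise over triplicate slides.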 As to conditions: WGA-A647 binding, 635 nm fluorescence, higher = more signal.
Experiment [17] concerns the target Luciferin 4-monooxygenase (Photinus pyralis) (UniProt P08659). Kind of experiment: firefly luciferase enzyme inhibitors, primary screen, biochemical, luminescence, purified enzyme, 2006 set (AID 1141).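 Further: cell-free assay with purified firefly luciferase at 100 ng per well in PBS; test concentration not given here.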 As to conditions: SteadyGlo luminescence, 30 min, higher = more signal, called active from +8 up or from −8 down.

Focal adhesion kinase 1 (Homo sapiens), sequence (Q05397 whole entry, looked up): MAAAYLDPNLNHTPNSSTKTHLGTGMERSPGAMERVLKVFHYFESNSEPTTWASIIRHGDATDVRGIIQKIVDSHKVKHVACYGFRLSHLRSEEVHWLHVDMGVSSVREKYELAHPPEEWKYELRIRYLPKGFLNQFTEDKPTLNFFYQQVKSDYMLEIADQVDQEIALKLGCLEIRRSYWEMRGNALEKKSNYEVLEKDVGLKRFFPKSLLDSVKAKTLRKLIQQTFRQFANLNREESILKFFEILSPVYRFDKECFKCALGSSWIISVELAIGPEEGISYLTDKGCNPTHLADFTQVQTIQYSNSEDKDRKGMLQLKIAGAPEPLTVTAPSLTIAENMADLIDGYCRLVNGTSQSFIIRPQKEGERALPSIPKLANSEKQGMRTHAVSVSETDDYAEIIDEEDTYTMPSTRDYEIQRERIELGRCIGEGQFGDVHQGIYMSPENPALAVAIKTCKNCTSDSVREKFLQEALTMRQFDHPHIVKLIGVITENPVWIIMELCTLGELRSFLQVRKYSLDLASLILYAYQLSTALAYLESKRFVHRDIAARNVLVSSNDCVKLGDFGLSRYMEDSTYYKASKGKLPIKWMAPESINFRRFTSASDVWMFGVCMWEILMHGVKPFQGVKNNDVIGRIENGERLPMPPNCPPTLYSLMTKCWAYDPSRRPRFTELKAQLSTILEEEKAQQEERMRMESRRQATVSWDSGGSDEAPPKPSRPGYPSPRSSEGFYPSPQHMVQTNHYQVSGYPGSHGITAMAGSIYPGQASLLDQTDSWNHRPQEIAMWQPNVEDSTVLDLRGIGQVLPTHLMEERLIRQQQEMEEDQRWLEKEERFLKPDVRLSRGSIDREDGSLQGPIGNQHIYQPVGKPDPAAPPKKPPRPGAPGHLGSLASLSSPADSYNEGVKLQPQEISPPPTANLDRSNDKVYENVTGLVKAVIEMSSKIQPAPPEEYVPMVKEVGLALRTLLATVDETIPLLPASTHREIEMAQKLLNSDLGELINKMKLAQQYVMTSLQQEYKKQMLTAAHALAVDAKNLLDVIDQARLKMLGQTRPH
Concanavalin-A (Canavalia ensiformis), sequence (P02866 whole entry, looked up): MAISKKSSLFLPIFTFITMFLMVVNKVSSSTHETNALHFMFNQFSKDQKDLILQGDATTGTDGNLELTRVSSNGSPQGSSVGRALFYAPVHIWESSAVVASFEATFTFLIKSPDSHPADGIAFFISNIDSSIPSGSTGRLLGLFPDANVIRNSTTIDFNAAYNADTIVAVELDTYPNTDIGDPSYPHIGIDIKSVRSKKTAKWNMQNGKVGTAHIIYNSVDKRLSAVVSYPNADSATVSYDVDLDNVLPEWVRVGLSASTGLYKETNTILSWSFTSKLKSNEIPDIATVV
Follistatin (Homo sapiens), sequence (P19883 whole entry, looked up): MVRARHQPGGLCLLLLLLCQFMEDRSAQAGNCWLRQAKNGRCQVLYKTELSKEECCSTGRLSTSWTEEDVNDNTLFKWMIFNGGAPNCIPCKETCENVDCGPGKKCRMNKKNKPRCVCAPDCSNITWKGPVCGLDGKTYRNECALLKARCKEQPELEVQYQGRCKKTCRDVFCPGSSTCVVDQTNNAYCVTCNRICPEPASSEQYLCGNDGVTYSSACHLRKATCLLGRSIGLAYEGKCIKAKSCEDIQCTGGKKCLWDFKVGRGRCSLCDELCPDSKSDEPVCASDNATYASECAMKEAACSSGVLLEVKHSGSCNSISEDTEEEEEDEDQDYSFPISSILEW
Fibroblast growth factor 2 (Homo sapiens), sequence (P09038 whole entry, looked up): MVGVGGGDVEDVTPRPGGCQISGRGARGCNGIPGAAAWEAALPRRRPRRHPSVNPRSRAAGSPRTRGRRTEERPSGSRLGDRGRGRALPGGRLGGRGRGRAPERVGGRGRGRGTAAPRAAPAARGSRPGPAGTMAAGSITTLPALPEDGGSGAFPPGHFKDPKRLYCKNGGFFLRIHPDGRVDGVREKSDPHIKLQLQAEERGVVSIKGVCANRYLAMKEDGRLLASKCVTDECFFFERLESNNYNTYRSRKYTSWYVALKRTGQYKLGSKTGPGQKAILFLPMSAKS
Luciferin 4-monooxygenase (Photinus pyralis), sequence (P08659 whole entry, looked up): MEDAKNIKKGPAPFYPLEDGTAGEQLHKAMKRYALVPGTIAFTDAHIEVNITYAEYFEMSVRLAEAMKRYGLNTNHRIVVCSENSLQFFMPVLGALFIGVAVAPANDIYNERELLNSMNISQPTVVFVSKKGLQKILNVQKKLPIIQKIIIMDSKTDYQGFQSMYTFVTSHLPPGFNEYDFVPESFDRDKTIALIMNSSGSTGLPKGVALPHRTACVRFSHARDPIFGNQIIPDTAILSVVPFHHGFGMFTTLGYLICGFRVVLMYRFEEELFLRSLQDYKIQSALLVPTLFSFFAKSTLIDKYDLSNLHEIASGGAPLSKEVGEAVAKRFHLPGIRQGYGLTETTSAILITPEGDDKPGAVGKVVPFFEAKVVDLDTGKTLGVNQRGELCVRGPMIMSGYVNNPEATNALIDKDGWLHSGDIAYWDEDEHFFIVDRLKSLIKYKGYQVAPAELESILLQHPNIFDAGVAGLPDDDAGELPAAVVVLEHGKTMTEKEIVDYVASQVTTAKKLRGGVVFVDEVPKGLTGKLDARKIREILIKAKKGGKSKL
Albumin (Bos taurus), sequence (P02769 whole entry, looked up): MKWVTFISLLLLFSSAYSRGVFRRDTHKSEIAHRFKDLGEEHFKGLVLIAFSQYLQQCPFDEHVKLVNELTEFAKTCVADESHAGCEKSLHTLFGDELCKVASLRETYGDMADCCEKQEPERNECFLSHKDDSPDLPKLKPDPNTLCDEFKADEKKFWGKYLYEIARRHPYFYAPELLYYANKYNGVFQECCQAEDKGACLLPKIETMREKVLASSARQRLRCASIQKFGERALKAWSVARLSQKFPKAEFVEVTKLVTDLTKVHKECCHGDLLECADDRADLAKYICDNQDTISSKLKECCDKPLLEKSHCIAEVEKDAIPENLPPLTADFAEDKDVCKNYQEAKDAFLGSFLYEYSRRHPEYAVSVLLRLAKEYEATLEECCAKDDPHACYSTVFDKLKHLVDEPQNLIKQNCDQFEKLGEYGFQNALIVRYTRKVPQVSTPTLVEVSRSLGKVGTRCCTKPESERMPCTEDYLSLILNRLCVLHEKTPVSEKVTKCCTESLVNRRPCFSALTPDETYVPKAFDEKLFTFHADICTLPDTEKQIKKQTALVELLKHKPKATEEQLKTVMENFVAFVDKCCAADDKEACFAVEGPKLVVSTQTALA

For `COC(=O)[C@]1(CO)N=C(c2ccc(OCCCO)cc2)O[C@@H]1c1ccccc1N=[N+]=[N-]`, the composite z-score with Albumin (Bos taurus) was -1.02; in experiment [2], -0.112; in experiment [3], -0.0629; in experiment [4], 0.771; in experiment [5] it was 4.01; in experiment [6], 0.758. Further, the composite z-score in the experiment with Sam68 (KHDRBS1) is 1.29; in experiment [7], 0.94; in [8] it was 0.545; in experiment [9] it was 1.3; in experiment [10] it was 0.541; in [11], -0.277. The composite z-score was 0.633 in experiment [12]; 1.43 in experiment [13]; 1.6 in experiment [14]; 0.83 in the experiment on Lefty1; -0.119 in experiment [16]. Moreover, the composite Z-score in experiment [1] is 1.73 (inactive). The values for the z-score in [15] and in experiment [17] were 0.299 and -1.64 (inactive), respectively.
Consider `C[C@H](c1ccccc1)N1C(=O)[C@H]2[C@H]3[C@H](O)[C@H](O)CC(=O)[C@@H]3CC[C@H]2C1=O`, for which the composite z-score is 0.493 with Albumin (Bos taurus); 0.148 in [2]; -0.114 in experiment [3]; 0.496 in experiment [4]; 0.13 in [5]; 0.876 in [6]. Besides, the composite z-score in the experiment on Sam68 (KHDRBS1) was -0.0681; in [7] it was 0.604; in experiment [8] it was 0.162; in [9], 0.62; in experiment [10] it was -0.0909; in experiment [11] it was 0.0546. In addition, the composite z-score in [12] came to 0.436; in [13], 0.469; in experiment [14] it was 0.51; with Lefty1 it was 0.515; in experiment [16] it was 0.286. The composite Z-score in experiment [1] was 0.17 (inactive). In addition, the figures for the z-score in experiment [15] and in [17] were 0.47 and 0.569 (inactive), respectively.
For the compound `CC(CCN1CCc2nc(-c3ccccc3)c(-c3ccccc3)cc2C1)=NOC(C)CN1CCCCc2nc(C)c(C)cc21` (stereo not given), the composite z-score was 0.56 in the experiment with Albumin (Bos taurus); 0.0379 in [2]; -0.14 in experiment [3]; 0.209 in experiment [4]; 0.789 in experiment [5]; 0.154 in [6]. Further, the composite z-score is 1.28 with Sam68 (KHDRBS1); 0.308 in experiment [7]; 1.05 in [8]; 0.605 in [9]; 0.791 in experiment [10]; 0.718 in experiment [11]. Further, the composite z-score in experiment [12] was found to be 0.845; in [13], 0.47; in experiment [14], 0.489; with Lefty1, 0.593; in experiment [16], 0.264. For the same compound, the composite Z-score in [1] is 0.766 (inactive). The z-score in experiment [15] is 1.52; in [17] it was -0.0959 (inactive).
With `Cc1cc2c(nc1C)CCCN2CC(C)ON=C1[C@H]2CCn3c(=O)n(-c4ccccc4)c(=O)n3[C@H]2[C@H](O)[C@@H]2O[C@H]12` (stereo not given in full), the composite z-score with Albumin (Bos taurus) is 0.243; in experiment [2], 0.173; in experiment [3], -0.0535; in experiment [4] it was 0.171; in experiment [5], 0.198; in experiment [6], 0.136. Also, the composite z-score with Sam68 (KHDRBS1) was 1.24; in [7], 0.647; in [8] it was 0.367; in [9], -0.674; in [10] it was 0.304; in experiment [11] it was 0.515. In addition, the composite z-score in [12] amounted to 0.342; in experiment [13] it was 0.687; in [14] it was 0.56; in the experiment on Lefty1, 0.703; in [16] it was 0.075. In addition, the composite Z-score in experiment [1] was 0.506 (inactive). Further, the results for the z-score in experiment [15] and in [17] were -0.562 and 0.424 (inactive), respectively.
For the compound `Cc1ccc(S(=O)(=O)N[C@@H]2COC(=O)[C@H](C)COC(=O)CC=C[C@H]2C)cc1`, the composite z-score is -0.601 with Albumin (Bos taurus); -0.224 in experiment [2]; -0.0817 in experiment [3]; -0.271 in [4]; -0.32 in [5]; -0.7 in experiment [6]. Moreover, the composite z-score with Sam68 (KHDRBS1) is 0.0715; in experiment [7] it was 1.23; in experiment [8], -0.0405; in experiment [9], -0.419; in experiment [10], -0.0268; in [11], -0.232. Besides, the composite z-score was -0.305 in [12]; 1.35 in experiment [13]; 0.98 in [14]; 1.38 in the experiment with Lefty1; -0.277 in [16]. For the same compound, the composite Z-score in [1] was -0.186 (inactive). The z-score in experiment [15] is 0.26; in experiment [17], -0.181 (inactive).
